Source: PubChem
A selection: hits, their analogues and other compounds. The true share with any hit is near 3.5%.
TbPYK inhibitor: qHTS of Trypanosoma Brucei Inhibitors | pyruvate kinase (Trypanosoma brucei), Q57TT1 | TbPYK enzyme, Kinase-Glo Plus ATP luminescence, 45 min | Potency, µM (titrated, usually from 76.8 µM), for inactives: top-dose activity, negative = inhibition, hits mostly inhibitors | actives 0.12% (n = 410,000); further: on the % scale 0 is the no-effect control and ±100 the full control effect; nearly all actives have a fitted effect of over 50% in size
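Quantitative HTS: titrated library compounds versus trypanosomal pyruvate kinase in TEA buffer (pH 7.2) containing KCl, MgCl2, BSA and Tween-20. Reactions were initiated with ADP, 130 uM final. Kinase-Glo Plus luminescence was read after 45 min at RT.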
NS1 function inh: qHTS Assay for Inhibitors of Influenza NS1 Protein Function. AID 2326, 2010. Potency, µM (highest dose often 46.1 µM), inactives show top-dose activity, positive = more growth. actives 0.4% (n = 270,000); calls by dose curve; further: actives are rising curves; nearly all actives have a fitted effect of over 50% in size
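S. cerevisiae expressing influenza A NS1, grown in glucose, washed, then diluted 1:100 into pH 6.0 -URA galactose medium with 23 nl compound. Growth recovery read as OD600; NS1-free strain serves as control.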
RE007 growth inh: qHTS Assay for Inhibitors of the HIV-1 protein Vpr; S. pombe RE007 Vpr strain, BacTiter-Glo ATP luminescence, 24 h; Potency, µM (titrated, usually from 92.2 µM), inactives show top-dose activity change, negative = less growth, hits mostly inhibitors; actives 0.21% (n = 360,000); AID 651644, 2012; active means well fitted falling curve with a large enough effect; inconclusive means small, poorly fitted or top-dose-only effect; inactive means no such curve, though single readings can be large or run the other way; further: on the % scale 0 is the no-effect control and ±100 the full control effect; nearly all actives have a fitted effect of over 50% in size
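Fission yeast strain RE007, carrying one chromosomally integrated HIV-1 vpr copy, was seeded at OD 0.01 in PMG+AL medium with 23 nL pinned compound. After 24 h at 30 °C and 99% humidity, viability was read by BacTiter-Glo luminescence.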
LmPK inhibitor: qHTS Assay for Inhibitors of Leishmania Mexicana Pyruvate Kinase (LmPK). purified LmPK, Kinase-Glo ATP luminescence, 1 h. actives 0.37% (n = 290,000). Potency, µM (titrated, usually from 57.5 µM), for inactives: at the top dose activity change, negative = inhibition, actives largely listed as inhibitors; further: on the % scale 0 is the no-effect control and ±100 the full control effect
Target sequence (Q27686 whole entry, looked up): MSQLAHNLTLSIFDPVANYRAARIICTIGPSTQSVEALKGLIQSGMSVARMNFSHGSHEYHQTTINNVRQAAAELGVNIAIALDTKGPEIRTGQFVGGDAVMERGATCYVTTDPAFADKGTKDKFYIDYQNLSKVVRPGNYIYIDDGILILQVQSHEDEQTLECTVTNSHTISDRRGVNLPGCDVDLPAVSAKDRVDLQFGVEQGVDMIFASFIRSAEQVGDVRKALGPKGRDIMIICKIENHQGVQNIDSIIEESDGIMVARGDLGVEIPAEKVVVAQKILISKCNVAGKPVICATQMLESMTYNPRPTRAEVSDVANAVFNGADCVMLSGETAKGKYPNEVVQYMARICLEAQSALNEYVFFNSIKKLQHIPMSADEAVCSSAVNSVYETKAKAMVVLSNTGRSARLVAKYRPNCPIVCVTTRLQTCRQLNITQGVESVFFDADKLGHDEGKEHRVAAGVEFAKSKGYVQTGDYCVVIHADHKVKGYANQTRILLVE
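0.1 nM LmPK, 0.5 mM PEP, 0.1 mM ADP; 50 mM imidazole pH 7.2, 7 mM MgCl2, 50 mM KCl; 1 h RT. Kinase-Glo luminescence readout, normalized to no-enzyme (full inhibition) and uninhibited wells.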
Giardia FBPA inh-1: qHTS Assay for Inhibitors of Fructose-1,6-bisphosphate Aldolase from Giardia Lamblia | A8B2U2 | purified Giardia FBPA | Potency, µM (top dose mostly 59.6 µM), without a hit: at the highest dose activity, negative = inhibition, usual class: inhibitors | actives 0.71% (n = 290,000); further: on the % scale 0 is the no-effect control and ±100 the full control effect; nearly all actives have a fitted effect of over 55% in size
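40 nM FBPA preincubated 10 min at RT with compound (up to 57.5 uM final), then substrate plus GAPDH/TPI/NAD/arsenate coupling and diaphorase/resazurin added. Fluorescence read after 20 min at RT, 525/598 nm.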
Sm TGR block: qHTS Assay for the Inhibitors of Schistosoma Mansoni Peroxiredoxins. Schistosoma mansoni thioredoxin glutathione reductase (TGR), Q962Y6. AID 485364, 2010. actives 3% (n = 360,000). Potency, µM (top dose mostly 114 µM), without a hit: at the top dose activity change, negative = inhibition, hits mostly inhibitors. purified TGR, DTNB reduction, TNB absorbance 405 nm; further: on the % scale 0 is the no-effect control and ±100 the full control effect; nearly all actives have a fitted effect of over 60% in size
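First, TGR (20 nM dispensed) and NADPH were mixed with compound. Second, a 15 min room-temperature incubation followed. Third, further NADPH and then DTNB were added to start the reaction. Finally, TNB absorbance was monitored kinetically.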
Giardia growth: qHTS Assay for Inhibitors of Fructose-1,6-bisphosphate Aldolase from Giardia Lamblia: Giardia lamblia growth inhibition; shares compounds with Giardia FBPA inh-1; Giardia lamblia trophozoite growth inhibition; Potency, µM (titrated, usually from 57.5 µM), inactives show at the top dose activity change, negative = inhibition, usual class: inhibitors; actives 5% (n = 1,500); AID 2785, 2010;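 further: trophozoites exposed to compound for 48 h at 37 °C; on the % scale 0 is the no-effect control and ±100 the full control effect; nearly all actives have a fitted effect of over 70% in size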
Mammalian tox: qHTS Assay for Inhibitors of Fructose-1,6-bisphosphate Aldolase from Giardia Lamblia: Mammalian cellular toxicity. shares compounds with Giardia FBPA inh-1. mammalian cell viability counter-screen, qHTS. Potency, µM (highest dose often 57.5 µM), without a hit: top-dose viability change, negative = toxicity, actives largely listed as inhibitors. actives 4% (n = 1,500). AID 2786, 2010;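 further: Chinese hamster ovary cells used as mammalian cytotoxicity surrogate; viability measured as cellular ATP by luminescence; compound exposure lasted 48 h before reading; on the % scale 0 is the no-effect control and ±100 the full control effect; nearly all actives have a fitted effect of over 60% in size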
Giardia FBPA inh-2: qHTS Assay for Inhibitors of Fructose-1,6-bisphosphate Aldolase from Giardia Lamblia: Primary screen confirmation; shares compounds with Giardia FBPA inh-1; purified Giardia aldolase enzyme activity, qHTS; Potency, µM (doses to about 57.5 µM), inactives show top-dose activity change, negative = inhibition, hits mostly inhibitors; actives 5% (n = 1,500); further: on the % scale 0 is the no-effect control and ±100 the full control effect; nearly all actives have a fitted effect of over 45% in size
Rabbit aldolase: qHTS Assay for Inhibitors of Fructose-1,6-bisphosphate Aldolase from Giardia Lamblia: Rabbit FBPA Selectivity; actives 4% (n = 1,500); Rabbit muscle FBPA enzyme inhibition, selectivity counter-screen; AID 2794, 2010; shares compounds with Giardia FBPA inh-1; Potency, µM (top dose mostly 57.5 µM), for the others: top-dose activity, negative = inhibition, actives largely listed as inhibitors; further: on the % scale 0 is the no-effect control and ±100 the full control effect; nearly all actives have a fitted effect of over 60% in size
GAPDH coupling: qHTS Assay for Inhibitors of Fructose-1,6-bisphosphate Aldolase from Giardia Lamblia: Coupling assay counterscreen confirmation. shares compounds with Giardia FBPA inh-1. GAPDH coupling enzyme counterscreen, biochemical, qHTS. Potency, µM (titrated, usually from 57.5 µM), for the others: at the top dose activity change, negative = inhibition, usual class: inhibitors. actives 6% (n = 1,500); further: on the % scale 0 is the no-effect control and ±100 the full control effect; nearly all actives have a fitted effect of over 55% in size
An asterisk follows results filed as active; ? = inconclusive; . = no result shown; [ ] = dose if it differs, or a comment. Unless noted, the call rests on the fitted dose curve; in most records, active means well fitted curve in the direction sought with a large enough effect; inconclusive means small, poorly fitted or top-dose-only effect, or another doubt; inactive means no such curve, though single readings can be large; an effect the other way counts as inactive or inconclusive. Potency means the concentration at half of the fitted maximal effect.

SMILES | TbPYK inhibitor | NS1 function inh | RE007 growth inh | LmPK inhibitor | Giardia FBPA inh-1 | Sm TGR block | Giardia growth | Mammalian tox | Giardia FBPA inh-2 | Rabbit aldolase | GAPDH coupling
COc1ccc(C(=O)Nc2cc(C)nn2-c2nc3ccccc3[nH]2)c(OC)c1 | -1% | -5% | -10% | 15% | 18µM* | 6% | 0% | ? | 1% | 6% | -3%
CCCN1Cc2cccc(C(=O)Nc3ccc(C(C)=O)cc3)c2C1=O | 2% | . | . | . | . | -6% | . | . | . | . | .
Cc1cc(NC(=O)c2sccc2C)n(-c2nc3ccccc3[nH]2)n1 | -6% | 4% | 0% | 3% | 16µM* | . | ? | ? | 2% | 1% | 0%
Cc1cc(NC(=O)c2cccs2)n(-c2nc3ccccc3[nH]2)n1 | -13% | 0% | 0% | 2% | -25% | . | . | . | . | . | .
Cc1ccc(C(C)C)cc1OCCn1cncn1 | 8% | -10% | 20% | -12% | 22µM* | -19% | -2%[10.4 µM] | 10% | 4% | -6% | ?
Cc1cc(NC(=O)c2ccccc2)n(-c2nc3ccccc3[nH]2)n1 | 4% | . | 1% | 1% | -22% | -8% | . | . | . | . | .
CCSS(=O)(=O)c1cccc2cccnc12 | 10µM* | -96% | 5.6µM* | 47% | 16µM* | 4% | -18%[10.4 µM] | -4% | -10% | ? | ?
Cc1ccc(OCCn2cncn2)c([N+](=O)[O-])c1 | -10% | -16% | -1% | 6% | 4% | 13% | . | . | . | . | .
Cc1cc(NC(=O)CC#N)n(-c2nc3ccccc3[nH]2)n1 | 2% | 3% | 9% | 1% | 16µM* | 14% | -8% | -16% | 0% | 3% | 7%
Cc1ccc(CN(Cc2ccccc2)C(=S)NCC(=O)NCc2cccnc2)o1 | -22% | . | 4% | -12% | 16µM* | -25% | -12% | -12% | 3% | 5% | 4%
Cc1ccc(CN(Cc2ccco2)C(=S)NCC(=O)NCc2cccnc2)cc1 | -26% | . | 3% | 8% | ? | 0% | . | . | . | . | .
COc1cc(NC(=O)COCc2cc(-c3ccc4c(c3)OCO4)on2)cc(OC)c1 | 5% | . | . | . | . | 4% | . | . | . | . | .
O[N+]1=CC=CCC1=S.On1ccccc1=S.[Zn] | . | . | . | . | 0.5µM* | . | 10µM* | 2.8µM* | ? | ? | ?
